Compounds with a hit are over-represented: about 6.9% of the library has one in this group of screens.
BAZ2B inh – BAZ2B (human) inhibition; 360,000 compounds, 4.4% hits; Potency, µM (highest dose often 114 µM), without a hit: top-dose activity change, negative = inhibition, actives largely listed as inhibitors; AlphaScreen BAZ2B-H3K14Ac peptide displacement; Q9UIF8; further: on the % scale 0 is the no-effect control and ±100 the full control effect; nearly all actives have a fitted effect of over 60% in size
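Inhibition is scored as reduced AlphaScreen emission. The BAZ2B/b-H3(5-23)K14Ac complex (50 nM each) in PBS pH 7.4, 0.01% Tween-20 meets compound (up to 110 uM) for 30 min at RT before bead addition.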
HP1b binding inh – HP1-beta chromodomain-methylated histone interaction inhibition | Potency, µM (top dose mostly 114 µM), inactives show top-dose activity change, negative = inhibition, usual class: inhibitors | AID 540317 | P83916 | AlphaScreen HP1-beta / biotin-H3K9me3 peptide binding | 390,000 compounds, 0.56% hits; further: nearly all actives have a fitted effect of over 70% in size
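Compound inhibition of the preformed complex between 50 nM HP1-beta and 50 nM biotinylated H3K9me3 peptide was read by AlphaScreen. Buffer was PBS pH 7.4 with 0.01% Tween-20. Incubations ran 30 min at room temperature, with 10 ug/mL donor/acceptor beads.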
JMJD2A Tudor inh – blocks the human JMJD2A Tudor domain; Potency, µM (highest dose often 114 µM), for the others: top-dose activity change, negative = inhibition, usual class: inhibitors; 390,000 compounds, 4.4% hits; AlphaScreen JMJD2A-Tudor / H3K4me3 peptide binding; AID 504339; further: on the % scale 0 is the no-effect control and ±100 the full control effect; nearly all actives have a fitted effect of over 50% in size
PLK1 PBD inh – inhibitors of human PLK1 polo-box domain binding | P53350 | Plk1 PBD binding of FITC phosphopeptide, fluorescence polarization | Potency, µM, for inactives: max response, negative = inhibition, most hits filed as inhibitors | 360,000 compounds, 2.8% hits; further: series mostly up to about 57 µM; on the % scale 0 is the no-effect control and ±100 the full control effect; nearly all actives have a fitted effect of over 65% in size
Target sequence (P53350 whole entry, looked up, the tested form may be a part): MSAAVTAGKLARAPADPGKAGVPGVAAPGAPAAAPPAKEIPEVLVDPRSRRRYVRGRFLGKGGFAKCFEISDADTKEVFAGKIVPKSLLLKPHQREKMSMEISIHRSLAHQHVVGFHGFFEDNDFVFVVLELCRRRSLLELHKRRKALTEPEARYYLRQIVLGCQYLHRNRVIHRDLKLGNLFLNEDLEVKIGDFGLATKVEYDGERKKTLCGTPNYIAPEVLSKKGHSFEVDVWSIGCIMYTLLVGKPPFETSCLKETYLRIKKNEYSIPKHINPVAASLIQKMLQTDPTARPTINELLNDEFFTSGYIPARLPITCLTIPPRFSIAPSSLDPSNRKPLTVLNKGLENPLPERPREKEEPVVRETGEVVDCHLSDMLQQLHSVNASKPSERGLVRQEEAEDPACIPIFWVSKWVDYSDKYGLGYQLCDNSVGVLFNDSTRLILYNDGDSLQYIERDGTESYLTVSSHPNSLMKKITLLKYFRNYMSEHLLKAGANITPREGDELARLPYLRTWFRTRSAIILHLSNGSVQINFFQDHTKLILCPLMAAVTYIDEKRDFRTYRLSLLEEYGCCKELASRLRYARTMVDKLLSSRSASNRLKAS
VDR inh – vitamin D3 receptor (human) inhibition; 400,000 compounds, 0.93% hits; Potency, µM, for inactives: max response, negative = inhibition, most hits filed as inhibitors; VDR-SRC2-3 peptide fluorescence polarization, 2 h; AID 504847; further: on the % scale 0 is the no-effect control and ±100 the full control effect
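Fluorescence polarization assay measuring small-molecule disruption of VDR binding to the coregulator peptide SRC2-3. Compounds were pin-transferred (23 nl) into the reagent mix and incubated 2 h at room temperature before reading.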
L3MBTL1 inh – L3MBTL1 (human) inhibition; Q9Y468; AlphaScreen L3MBTL1–H3K9me1 peptide binding; Potency, µM (highest dose often 57.1 µM), for the others: at the highest dose activity, negative = inhibition, usual class: inhibitors; 230,000 compounds, 0.66% hits; AID 485360; further: on the % scale 0 is the no-effect control and ±100 the full control effect; nearly all actives have a fitted effect of over 60% in size
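L3MBTL1 (50 nM) pre-complexed 30 min with biotinylated H3(1-15)K9me1 peptide (75 nM), then compounds added for 30 min at room temperature; AlphaScreen streptavidin donor/nickel chelate acceptor beads (10 ug/mL final) read after 30 min dark incubation.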
The depositor's hits bear a star; ? = inconclusive; . = not tested or not shown; ! = a repeat was not active; [ ] = remark or other dose. The call rests on the fitted dose curve; in most records, active means well fitted curve in the direction sought with a large enough effect; inconclusive means small, poorly fitted or top-dose-only effect, or another doubt; inactive means no such curve, though single readings can be large; an effect the other way counts as inactive or inconclusive. Potency means the concentration at half of the fitted maximal effect.

SMILES	BAZ2B inh	HP1b binding inh	JMJD2A Tudor inh	PLK1 PBD inh	VDR inh	L3MBTL1 inh
CC(C)Oc1cccc(C(=O)Nc2ccc(Br)cc2F)c1	18%	71%	71%	-10%	-7%	29%
Cc1cccc(Cn2cc(/C=C/[N+](=O)[O-])c3ccccc32)c1	-2%	42%	-27%	-26%	?	-5%
Cc1ccc2cc(CN(CC3CCCO3)C(=S)NCc3ccco3)c(=O)[nH]c2c1C (stereo not drawn)	?	?	?	15µM*	-13%	-7%
CC(C)C[C@@H](CNCC(=O)[C@H](C)NC(=O)c1[nH]cnc1C(=O)N[C@@H](C)CN)NC(=O)c1nc[nH]c1C(=O)N[C@@H](Cc1ccccc1)C(=O)O	.	14%	79µM*	?	?	.
O=C(Nc1nc2n(n1)C(c1ccccc1)C=C(c1ccc(Cl)cc1)N2)c1ccco1 (stereo not drawn)	79µM*	11%	?	.	-6%	.
CCCCc1nnc(NC(=O)CSc2nc(O)c(-c3ccccc3)c(=O)[nH]2)s1	3%	27%	-4%	-12%	-15%	.
O=S(=O)(O)c1ccc(SCc2ccccc2)nc1	.	24%	89µM*	21µM*	?	.
Cn1cccc1/C=N\NC(=O)C1COc2ccc(C(C)(C)C)cc2O1 (stereo not drawn)	35µM*	7%	-11%	2%	-7%	.
Cc1cccnc1NC(=S)NC(=O)c1cccs1	-28%	-13%	22µM*	-1%	8%	0%
CCOc1ccc(CCNC(=O)c2ccc(CS(=O)Cc3cccc(Cl)c3)o2)cc1 (stereo not drawn)	-12%	-15%	-25%	27µM*	?	.
CCCn1c2ccccc2c2cnn(CC(=O)NCc3cc(OC)ccc3OC)c(=O)c21	-1%	13%	-17%	.	1%	.
Cc1c(C)n(CC(O)CN2CCN(C)CC2)c2ccccc12 (stereo not drawn)	-35%	4%[57 µM]	-31%	-8%	-6%	.
O=C(CN1CCN(S(=O)(=O)c2ccc(C(F)(F)F)cc2)CC1)N1CCNC1=O	-4%	40%	4%	-18%	-27%	0%
C=CCSc1nc2c(c(=O)[nH]c(=O)n2C)n1Cc1ccc(C)cc1	1%	-6%	-19%	21µM*	-15%	-10%
Cc1ccc(Cl)cc1NC(=O)c1oc2c(c1C)-c1[nH]ncc1CC2	5%	87%	-1%	.	5%	.
Cc1ccccc1N/C(=C(/C(Cl)=C(Cl)Cl)[N+](=O)[O-])n1nnc2ccccc21	50µM*	-5%	?	?	-17%	.
CCOc1ccc(NC(=O)Cn2cc(S(=O)(=O)c3ccc(C)cc3)c(=O)c3cc(F)ccc32)cc1	-3%	15%	-10%	.	-7%	.
CSc1ccc(CN2C(=O)NC3(CCCCC3)C2=O)cc1	-20%	2%	-17%	-10%	4%	6%
O=C(C1CCN(CCCc2ccccc2)CC1)N(CCc1ccccc1)Cc1ccccc1	?	?	1.1µM*	1%	0%	-6%
CS(=O)(=O)Nc1cccc(-c2nc(NCc3ccccc3)c3ccccc3n2)c1	.	.	.	.	50µM*	.
COc1cccc(Cn2ncc3c4sc(SC)cc4n(C)c3c2=O)c1	.	.	1%	.	.	.
Cc1ccccc1NC(=O)c1nc(S(C)(=O)=O)ncc1Cl	4%	51%	-6%	?	40µM*	-3%
COc1cc(NC(=O)C(CCSC)NS(=O)(=O)c2ccc3c(c2)oc(=O)n3C)cc(OC)c1 (stereo not drawn)	5%	20%	-8%	.	-1%	.
COc1ccc(C2CC(C)(c3ccc(OC)cc3)Nc3ccccc3N2)cc1 (stereo not drawn)	22µM*	?	?	0%	0%	-16%
Oc1ccc2ccccc2c1C1Nc2cccc3cccc(c23)N1	40µM*	?	45µM*	-9%	-11%	.
SMILES	BAZ2B inh	HP1b binding inh	JMJD2A Tudor inh	PLK1 PBD inh	VDR inh	L3MBTL1 inh
N#Cc1ccc(OCC(=O)NNC(=S)NC(=O)C2CC2)cc1	.	24%	28µM*	-1%	-12%	22%
CN(C)c1ccc(CNC(=O)CCCN2C(=O)CCn3nc(-c4cccn4C)cc32)cc1	40µM*	-3%[57 µM]	?	.	12%	.
CCC(CC)C(=O)c1c[nH]c(C(=O)NCCc2ccccn2)c1	12%	4%	-25%[11.4 µM]	27µM*	8%	3%
CC(C)OCCCN(CC(O)c1ccccc1)CC(O)c1ccccc1 (stereo not drawn)	?	?	5.6µM*	1%	14%	1%
CC(C1CC1)N(Cc1ccccc1)C(=S)Nc1cccc(C(F)(F)F)c1 (stereo not drawn)	4%	83%	27%	30µM*	-19%	13%
COc1cccc(CNCc2ccco2)c1O	35%	?	18µM*	5%	-6%	25%
COc1ccc(Nc2ncc3c(n2)CCN(Cc2cc(Br)cs2)C3)c(OC)c1	?	-5%	?	.	8%	.
Cc1cc(C)n(Cc2n[nH]c(=S)n2Cc2ccccc2)n1	-5%	44%	22µM*	-3%	-10%	-3%
Cc1ccc(NC(=O)CN(C)S(=O)(=O)c2cccc3cccnc23)cc1	9%	27%	-23%	-13%	-2%	.
O=C(/C=C/c1cccnc1)c1cccc(O)c1	-24%	67%	?	-13%	?	.
COc1cc(NC(=S)NCCc2c[nH]c3ccccc23)c(OC)cc1Cl	?	?	?	1%	-1%	-23%
O=C(Cc1ccccc1)NCC(=O)Nc1ccc(OC(F)(F)F)cc1	-12%	28%	-8%	-2%	19%	.
COc1ccc(N2CCN(c3oc(Cc4cccc5ccccc45)nc3C#N)CC2)cc1	4µM*	?	?	-6%	-8%	?
CCCCCn1ncc2c3sc(C)cc3n(C)c2c1=O	.	.	16%	.	.	.
COc1ccc(/C=C(/C(=O)c2ccc(Cl)cc2Cl)n2cncn2)cc1	-10%	2%	-32%	-22%	56µM*	-3%
NC(N)=Nc1nc(CSCC/C(N)=N/S(N)(=O)=O)cs1	2%	19%	22µM*	?	?	-1%
COC(=O)c1ccc(OCCCCN2CC(C)OC(C)C2)cc1 (stereo not drawn)	79µM*	?	11µM*	-17%	6%	16%
COCCNc1ccnc(-c2c(C)noc2C)n1	.	.	.	.	11%	.
Cn1c(=O)n(C/C=C/c2ccccc2)c(=O)c2c1nc1n2CCN1c1ccccc1	-21%	43%	-26%	.	5%	.
O=C1C=CC(=O)N1	11%	?	-35%	30µM*	40µM*	-1%
Oc1ccc(N2CCN(Cc3cc4c(cc3Br)OCCO4)CC2)cc1	40µM*	?	35µM*	-15%	-16%	.
COc1ccccc1S(=O)(=O)Cc1ccc(C(=O)N2CCN(c3ccccn3)CC2)o1	8%	12%	?	27µM*	?	3%
COc1ccc(CS(=O)(=O)CC2(O)CCN(C(=O)c3cccc(C(F)(F)F)c3)CC2)cc1	2%	50%	1%	-12%	0%	25%
Cc1ccc(S(=O)(=O)C(CNS(=O)(=O)c2cc(F)ccc2F)c2cccs2)cc1 (stereo not drawn)	-4%	-3%	-13%	.	9%	.
C#CCOCCOCCOCCNc1nc(N2CCN(C(=O)CCCCCCCCCCNC(=O)Cn3cc(CCCCCN)nn3)CC2)nc(N2CCN(C(=O)CCCCCCCCCCNC(=O)[C@H](CO)n3cc(CCCCCN)nn3)CC2)n1	?	3%	?	-2%	-3%	12%

Source: PubChem BioAssay
